# From PubChem BioAssay
# V-ATPase pHluor = regulators of yeast V-ATPase proton transport. S. cerevisiae, pHLuorin cytosolic pH fluorescence. response, % at 10 µM. 0.37% of 350,000 active. AID 504577; in the data active = response mostly above about 7.3%, no sharp cut-off; inactive = mostly below about 5.4%; also: actives read high
# GC-A act = GC-A (human) enzyme activation | activation, % at 10 µM | HEK293 GC-A cells, cGMP TR-FRET, EC30 ANP; 0% at EC30 ANP, 100% saturating ANP | AID 1671463 | 0.14% of 370,000 active | P16066; in the data active = activation above about 40%
# NR1D1 modulator = Rev-erb alpha (human) modulation | Rev-erbα–FITC-DNA binding, fluorescence polarization, 90 min | activity, % at 10 µM | 0.79% of 370,000 active | AID 1259318;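 active = activity above about 14%, limit read from the data; passing the limit was not always enough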;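 also: 0% = DMSO wells with 35 nM protein and 100% = DMSO wells with 750 nM protein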
# NPR2 activator = GC-B (human) receptor activation | 0.11% of 370,000 active | HEK293-GC-B cells, CNP EC30, cGMP TR-FRET; 0% at EC30 CNP, 100% saturating CNP | AID 1920062 | activation, % at 10 µM | P20594;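 active = activation at 10 µM reaching about 35% in either raw or pattern-adjusted values, limit read from the data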
# PG9 binder = binds the HIV-1 gp120 antibody PG9. inhibition, % at 6.7 µM. 0.43% of 360,000 active. TR-FRET gp120-PG9 antibody binding; in the data active = inhibition above about 8.5%
# NR1D1 mod conf = confirmation of modulators of human Rev-erb alpha DNA binding; shares compounds with NR1D1 modulator; Rev-erb alpha FITC-DNA binding, fluorescence polarization, 90 min; activation, % at 25 µM; 61% of 3,000 active; AID 1259319;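 active = activation at or above a set limit, or at least 3 SD above the negative control mean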;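 also: 0% = 35 nM protein with DMSO and 100% = 750 nM protein high control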
# RORg DNA counter = RORgamma DNA-binding activity, dose-response counter-screen; shares compounds with NR1D1 modulator; purified RORgamma protein-FITC-DNA binding, fluorescence polarization; IC50, µM; 8% of 910 active; AID 1259320;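 active = Compounds whose fitted half-maximal concentration for disrupting protein-DNA binding is below 10 micromolar; the record names Rev-erb in its text, so the target is in doubt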
# An asterisk follows results filed as active; i = inactive; / = not tested or not shown. Compounds with a hit are over-represented: about 1.6% of the library has one in this group of screens.
SMILES,V-ATPase pHluor,GC-A act,NR1D1 modulator,NPR2 activator,PG9 binder,NR1D1 mod conf,others
COC(=O)c1ccc(NC(=O)c2cn(-c3ccccc3)nc2-c2ccncc2)cc1,-4,2,289*,2,8,254*,RORg DNA counter=>40
Cc1cc(C)n(-c2cc(N3CCOCC3)nc(-c3ccccc3)n2)n1,-2,-9,18*,-6,3,24*,
CC(C)(C)c1ccc(SC2=C[C@@]3(O)CC[C@@H](O)[C@@](Sc4ccc(C(C)(C)C)cc4)(C2=O)[C@H]3O)cc1,/,1,33*,2,-13,21*,
CC(NC(=O)c1ccc(-c2cc(C(F)(F)F)ccc2Cl)o1)c1ccccc1 (stereo unspecified),0,-1,30*,-6,4,45*,RORg DNA counter=0.78*
Cc1c(NC(=O)C2CCCN(S(=O)(=O)c3c(C(C)C)cc(C(C)C)cc3C(C)C)C2)c(=O)n(-c2ccccc2)n1C (stereo unspecified),/,4,28*,-2,/,24*,
CCn1ccnc1[C@@H]1C[C@H]2CN(Cc3ccccc3OC)C(=O)[C@]23CCCN13,-4,-1,25*,9,0,1,
COc1cccc(OC)c1-c1nn2c(-c3cc(-c4ccccc4)n[nH]3)nnc2s1,2,3,65*,-1,-17,83*,RORg DNA counter=>40
CCSc1ncnc2c1oc1ccccc12,-7,-4,0,-6,0,/,
O=C(OC12CCCN(C1)/C(=C/c1cccnc1)C2)C1CCCCC1 (stereo unspecified),/,1,2,7,/,/,
c1ccc(-c2nc(SCc3nc4ccccc4[nH]3)c3oc4ccccc4c3n2)cc1,0,1,46*,3,-2,45*,RORg DNA counter=>40
COc1cccc(-c2noc(-c3ccc4c(c3)OCO4)n2)c1,10,-7,0,-2,0,/,
CN(c1ccc(Cl)cc1)c1cc(=O)n(C)c2ccccc12,-2,6,22*,-14,1,18*,
C=CCN1C(=O)[C@@H](CC(=O)N2CCN(C(=O)C3CC3)CC2)[C@]2(C(=O)OCC)CCCCC/C=C/12,/,4,-4,-2,/,/,
CC(=O)Nc1sc2c(c1-c1nc3ccccc3s1)CCN(C(C)=O)C2,/,-15,21,3,/,/,
COc1ccc(Cn2ccc3ccc(-c4ccc5ccn(C(=O)c6cccc(OC)c6)c5c4)cc32)cc1,/,0,38*,-1,/,71*,RORg DNA counter=>40
COP(=O)(OC)C(Cc1ccccc1)NC(=O)CNC(=O)OCc1ccccc1 (stereo unspecified),/,-3,4,-1,/,/,
Clc1ccccc1-c1nn2c(-c3cc(-c4ccccc4)n[nH]3)nnc2s1,/,1,30*,2,/,44*,RORg DNA counter=>40
Cc1ccc(-n2c(SCC(=O)Nc3cccc(C)c3)nc3c(oc4ccccc43)c2=O)cc1,/,1,79*,3,-1,125*,RORg DNA counter=>40
Cc1ccc(S(=O)(=O)[N-]c2nc3ccccc3nc2-n2cc[n+](CCC(C)C)c2)cc1,0,6,-2,-1,-4,/,
CCCCCCOC(=O)C1=C(C)NC(=O)NC1c1ccc2c(c1)OCO2 (stereo unspecified),0,-10,17*,-3,-4,14,
O=C(OCC#CCSc1nnc(-c2cccc3ccccc23)o1)c1sccc1Cl,/,-3,-5,-2,/,/,
O=[N+]([O-])c1ccc2nc(N3CCCC3)sc2c1,2,1,4,1,1,/,
CC/C(=N\Nc1ccccc1[N+](=O)[O-])c1ccc(O)cc1,2,-22,15*,-8,-4,-2,
COc1ccc(Cl)cc1-c1nc(-c2ccncc2)no1,-2,-1,30*,-5,3,9,
O=C(Nc1cccc(-c2nc3ncccc3o2)c1)c1sc2cc(Cl)ccc2c1Cl,-1,-2,31*,-5,-1,17*,
SMILES,V-ATPase pHluor,GC-A act,NR1D1 modulator,NPR2 activator,PG9 binder,NR1D1 mod conf,others
C=C1CC[C@H](O)C/C1=C/C=C1\CCCC2(C)C1CCC2C(C)CCCC(C)C (stereo partly specified),/,/,6,/,/,/,
C=Cc1ccc(C(=O)Nc2nnc(-c3cccnc3)s2)cc1,/,1,-13,-5,/,/,
C=CCn1c(COc2ccc(C)cc2)nnc1SCC(=O)Nc1cc(Cl)cc(Cl)c1,/,-5,-1,-8,/,/,
COc1ccc(CC(=O)Nc2ccc(-c3noc(-c4ccccc4OC)n3)cc2)cc1,-1,7,36*,4,7,55*,RORg DNA counter=i
CCn1c(/C=C/c2c(C)[nH]c3ccccc23)nc2ccccc2c1=O,-4,2,59*,-6,-1,29*,
COc1ccc(C(=O)OCc2cc3cccc(C)c3[nH]c2=O)cc1,-1,7,59*,-1,6,26*,
CCOc1ccc(NC(=O)c2ccc(NC(=O)c3cn4c5c(c(N6CCN(C)CC6)c(F)cc5c3=O)OCC4C)cc2)cc1 (stereo unspecified),1,6,70*,7,-1,41*,
C=C[C@@]1(C)CC(=O)[C@@]2(O)[C@](C)(O1)[C@@H](OC(C)=O)[C@@H](O)C1C(C)(C)CC[C@H](O)[C@@]12C (stereo partly specified),/,/,-9,/,/,/,
N#Cc1ccc(Cn2ccc3ccc(-c4ccc5ccn(C(=O)C6CCCCC6)c5c4)cc32)cc1,/,3,36*,7,/,18*,
Cc1ccc(Cn2cc(S(=O)(=O)c3ccc(C(C)C)cc3)c(=O)c3cc4c(cc32)OCO4)cc1,-1,8,23,15,0,/,
COc1ccc(-c2ccc(-c3noc(-c4ccccc4OC)n3)c(OC)n2)cc1,0,9,37*,-4,0,15,
CCOC(=O)Cn1c(-c2nonc2NC(=O)c2ccccc2F)nc2ccccc21,1,10,27*,6,0,15,
O=C(OC12CCCN(C1)/C(=C/c1ccncc1)C2)c1ccc(Cl)cc1 (stereo unspecified),/,-3,0,-1,/,/,
CCC(C)(C)c1ccc(OCCCC[n+]2cccc(C)c2)c(C(C)(C)CC)c1,2,11,33*,-12,-3,44*,RORg DNA counter=>40
CN(C)c1ccc(-c2nnn(CC(=O)NCc3ccc4c(c3)OCO4)n2)cc1,-5,-3,15*,5,7,7,
CCOC(=O)c1c(NC(=O)c2cc3n(n2)C(C(F)(F)F)CC(c2ccccc2)N3)sc(C)c1C (stereo unspecified),-1,0,36*,2,-2,6,
COC(=O)CN1CCN(C(=O)c2nocc2C)CC1,/,3,3,4,/,/,
c1ccc(C2CCC3(CC2)CCC3NCc2cccs2)cc1 (stereo unspecified),/,-6,3,-6,/,/,
CC(C)[C@H](N)C(=O)N1CCC[C@@H]1C(=O)N1CCC2CCN(S(=O)(=O)c3ccccc3)CC21 (stereo partly specified),/,5,2,6,/,/,
